Laboratory results as given in the supplement of paper PMC10849652.
The full data set covers some 7,900 targets. This sample favours those with a hit. About 0.6% of all pairs of compound and target were hits. Values without a mark were called inactive.

Assays:
Assay in all cases: log2 fold change, soluble protein after heating vs DMSO (PISA); higher = thermal stabilisation; K562 cells, 10 uM, 30 min; active = over 0.2 and 3.5 SD of the protein, either way, in both replicates (recomputed)
[1] = compound: CC1=C(C=C(C=C1)NC(=O)C2=CC(=CC=C2)C(C)(C)C#N)NC3=CC4=C(C=C3)N=CN(C4=O)C
Summary of the method: (§1)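 Quantification of soluble protein used TMTpro 16plex LC-MS/MS, with channel sums equalised. Samples were the supernatant after 21,000xg for 90 min of pooled aliquots from K562 cells (2×10^6 cells/mL) treated with 10 μM compound for 30 min, heated for 3 min over 48°C-58°C, and extracted in PBS with 0.5% NP-40 at 4°C. Values, from duplicates, describe thermal stability against control samples on a log2 fold-change scale.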

[2] = compound: CC1=C(C=C(C=C1)NC(=O)C2=CC(=CC=C2)N(C)C)NC(=O)C3=CC=C(C=C3)O
Summary of the method: as §1

[3] = compound: CC1=CC=C(C=C1)SC2=C3C=C(SC3=CN=C2)C(=O)N
Summary of the method: as §1

[4] = compound: CC1=NC(=CC=C1)C2=C(N=C(N2)C(C)(C)C)C3=CC4=NC=CN=C4C=C3
Summary of the method: as §1

Nexturastat A = compound: CCCCN(Cc1ccc(C(=O)NO)cc1)C(=O)Nc1ccccc1 [Nexturastat A]
Summary of the method: as §1

vemurafenib = compound: CCCS(=O)(=O)Nc1ccc(F)c(C(=O)c2c[nH]c3ncc(-c4ccc(Cl)cc4)cc23)c1F [vemurafenib]
Summary of the method: as §1

[5] = compound: CCCS(=O)(=O)Nc1ccc(F)c(C(=O)c2c[nH]c3ncc(Cl)cc23)c1F
Summary of the method: as §1

[6] = compound: CCCc1cc(C)[nH]c(=O)c1CNC(=O)c1cc(-c2ccnc(N3CCN(C)CC3)c2)cc2c1cnn2C(C)C
Summary of the method: as §1

givinostat = compound: CCN(CC)Cc1ccc2cc(COC(=O)Nc3ccc(C(=O)NO)cc3)ccc2c1 [givinostat]
Summary of the method: as §1

barasertib = compound: CCN(CCCOc1ccc2c(Nc3cc(CC(=O)Nc4cccc(F)c4)[nH]n3)ncnc2c1)CCOP(=O)(O)O [barasertib]
Summary of the method: as §1

Chain of UniProt Q9NX18 (Q9NX18 whole entry, looked up): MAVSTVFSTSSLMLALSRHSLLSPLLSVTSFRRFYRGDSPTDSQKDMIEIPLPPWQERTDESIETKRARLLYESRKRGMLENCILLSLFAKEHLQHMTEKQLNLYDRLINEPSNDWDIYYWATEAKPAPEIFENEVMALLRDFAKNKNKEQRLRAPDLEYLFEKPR
Chain of UniProt Q14498 (Q14498 whole entry, looked up): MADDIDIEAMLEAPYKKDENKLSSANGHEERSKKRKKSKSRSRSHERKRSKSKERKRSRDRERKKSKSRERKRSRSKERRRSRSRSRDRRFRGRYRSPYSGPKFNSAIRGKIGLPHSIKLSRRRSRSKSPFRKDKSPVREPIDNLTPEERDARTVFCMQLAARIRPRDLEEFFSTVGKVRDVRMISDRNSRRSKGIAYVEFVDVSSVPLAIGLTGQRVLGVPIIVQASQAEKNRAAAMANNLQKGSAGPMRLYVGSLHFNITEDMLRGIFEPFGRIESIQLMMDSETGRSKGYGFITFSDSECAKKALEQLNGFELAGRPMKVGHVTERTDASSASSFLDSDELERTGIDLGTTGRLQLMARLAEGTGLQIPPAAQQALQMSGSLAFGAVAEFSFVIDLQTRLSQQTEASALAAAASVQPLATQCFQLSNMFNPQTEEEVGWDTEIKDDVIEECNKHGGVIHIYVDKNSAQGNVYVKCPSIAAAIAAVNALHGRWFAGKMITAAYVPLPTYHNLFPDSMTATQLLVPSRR
Chain of UniProt O43818 (O43818 whole entry, looked up): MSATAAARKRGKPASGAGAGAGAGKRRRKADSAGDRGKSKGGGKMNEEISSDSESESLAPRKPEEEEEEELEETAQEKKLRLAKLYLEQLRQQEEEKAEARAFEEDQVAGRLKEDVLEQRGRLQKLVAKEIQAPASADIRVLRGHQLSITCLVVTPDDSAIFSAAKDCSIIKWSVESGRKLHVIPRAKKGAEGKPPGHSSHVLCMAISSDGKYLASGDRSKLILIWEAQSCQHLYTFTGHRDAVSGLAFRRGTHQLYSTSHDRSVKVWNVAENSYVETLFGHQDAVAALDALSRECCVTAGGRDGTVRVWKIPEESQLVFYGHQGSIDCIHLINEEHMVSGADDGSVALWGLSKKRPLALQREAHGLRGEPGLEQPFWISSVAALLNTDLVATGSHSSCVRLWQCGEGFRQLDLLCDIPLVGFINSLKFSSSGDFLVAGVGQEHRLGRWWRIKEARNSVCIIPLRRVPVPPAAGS
Chain of UniProt Q13530 (Q13530 whole entry, looked up): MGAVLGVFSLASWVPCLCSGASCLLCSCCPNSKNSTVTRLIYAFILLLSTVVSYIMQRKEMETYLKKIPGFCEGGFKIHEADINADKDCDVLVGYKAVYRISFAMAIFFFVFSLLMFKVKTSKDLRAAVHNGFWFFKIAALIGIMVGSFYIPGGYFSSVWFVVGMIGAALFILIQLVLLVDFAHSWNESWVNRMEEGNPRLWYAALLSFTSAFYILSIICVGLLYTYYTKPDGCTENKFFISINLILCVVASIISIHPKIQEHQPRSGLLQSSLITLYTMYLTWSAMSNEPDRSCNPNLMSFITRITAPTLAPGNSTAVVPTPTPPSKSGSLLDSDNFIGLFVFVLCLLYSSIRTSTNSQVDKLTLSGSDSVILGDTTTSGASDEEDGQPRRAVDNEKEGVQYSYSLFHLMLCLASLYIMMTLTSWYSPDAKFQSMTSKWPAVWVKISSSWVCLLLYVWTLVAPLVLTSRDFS
Chain of UniProt Q8NEM2 (Q8NEM2 whole entry, looked up): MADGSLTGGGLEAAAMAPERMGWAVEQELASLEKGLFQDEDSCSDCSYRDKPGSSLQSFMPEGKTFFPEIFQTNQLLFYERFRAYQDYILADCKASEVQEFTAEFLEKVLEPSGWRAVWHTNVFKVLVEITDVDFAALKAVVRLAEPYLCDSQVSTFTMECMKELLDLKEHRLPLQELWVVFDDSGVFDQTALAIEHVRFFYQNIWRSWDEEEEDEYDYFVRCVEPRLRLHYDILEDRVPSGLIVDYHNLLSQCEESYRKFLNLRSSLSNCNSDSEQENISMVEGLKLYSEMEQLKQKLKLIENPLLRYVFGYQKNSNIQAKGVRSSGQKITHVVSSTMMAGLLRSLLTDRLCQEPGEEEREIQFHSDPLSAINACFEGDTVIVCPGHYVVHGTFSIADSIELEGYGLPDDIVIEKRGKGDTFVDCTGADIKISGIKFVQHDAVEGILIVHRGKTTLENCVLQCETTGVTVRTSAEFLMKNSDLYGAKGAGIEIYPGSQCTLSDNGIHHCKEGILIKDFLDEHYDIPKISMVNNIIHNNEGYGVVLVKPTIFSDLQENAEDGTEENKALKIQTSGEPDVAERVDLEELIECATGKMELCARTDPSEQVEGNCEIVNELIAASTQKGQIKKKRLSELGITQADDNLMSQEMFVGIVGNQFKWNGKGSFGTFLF
Chain of UniProt Q15382 (Q15382 whole entry, looked up): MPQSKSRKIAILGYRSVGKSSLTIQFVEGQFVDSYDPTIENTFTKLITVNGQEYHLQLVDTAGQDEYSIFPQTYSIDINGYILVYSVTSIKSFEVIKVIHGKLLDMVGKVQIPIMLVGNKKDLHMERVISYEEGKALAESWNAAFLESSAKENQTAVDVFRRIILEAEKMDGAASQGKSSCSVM
Chain of UniProt P35244 (P35244 whole entry, looked up): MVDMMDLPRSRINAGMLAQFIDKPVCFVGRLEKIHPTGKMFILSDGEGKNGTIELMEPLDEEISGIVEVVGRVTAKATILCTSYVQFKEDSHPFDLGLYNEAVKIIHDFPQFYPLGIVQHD
Chain of UniProt P40938 (P40938 whole entry, looked up): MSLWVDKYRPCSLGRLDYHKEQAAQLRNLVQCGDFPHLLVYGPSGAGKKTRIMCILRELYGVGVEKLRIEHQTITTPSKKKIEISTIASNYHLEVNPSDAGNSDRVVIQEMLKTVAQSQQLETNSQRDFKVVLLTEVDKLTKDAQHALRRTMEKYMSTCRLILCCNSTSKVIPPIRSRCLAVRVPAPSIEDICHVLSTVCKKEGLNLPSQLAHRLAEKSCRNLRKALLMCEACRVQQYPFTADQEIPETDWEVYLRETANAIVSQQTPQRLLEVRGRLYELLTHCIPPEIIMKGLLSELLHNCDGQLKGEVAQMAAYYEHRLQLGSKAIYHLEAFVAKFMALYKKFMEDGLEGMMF
Chain of UniProt Q9Y6Y8 (Q9Y6Y8 whole entry, looked up): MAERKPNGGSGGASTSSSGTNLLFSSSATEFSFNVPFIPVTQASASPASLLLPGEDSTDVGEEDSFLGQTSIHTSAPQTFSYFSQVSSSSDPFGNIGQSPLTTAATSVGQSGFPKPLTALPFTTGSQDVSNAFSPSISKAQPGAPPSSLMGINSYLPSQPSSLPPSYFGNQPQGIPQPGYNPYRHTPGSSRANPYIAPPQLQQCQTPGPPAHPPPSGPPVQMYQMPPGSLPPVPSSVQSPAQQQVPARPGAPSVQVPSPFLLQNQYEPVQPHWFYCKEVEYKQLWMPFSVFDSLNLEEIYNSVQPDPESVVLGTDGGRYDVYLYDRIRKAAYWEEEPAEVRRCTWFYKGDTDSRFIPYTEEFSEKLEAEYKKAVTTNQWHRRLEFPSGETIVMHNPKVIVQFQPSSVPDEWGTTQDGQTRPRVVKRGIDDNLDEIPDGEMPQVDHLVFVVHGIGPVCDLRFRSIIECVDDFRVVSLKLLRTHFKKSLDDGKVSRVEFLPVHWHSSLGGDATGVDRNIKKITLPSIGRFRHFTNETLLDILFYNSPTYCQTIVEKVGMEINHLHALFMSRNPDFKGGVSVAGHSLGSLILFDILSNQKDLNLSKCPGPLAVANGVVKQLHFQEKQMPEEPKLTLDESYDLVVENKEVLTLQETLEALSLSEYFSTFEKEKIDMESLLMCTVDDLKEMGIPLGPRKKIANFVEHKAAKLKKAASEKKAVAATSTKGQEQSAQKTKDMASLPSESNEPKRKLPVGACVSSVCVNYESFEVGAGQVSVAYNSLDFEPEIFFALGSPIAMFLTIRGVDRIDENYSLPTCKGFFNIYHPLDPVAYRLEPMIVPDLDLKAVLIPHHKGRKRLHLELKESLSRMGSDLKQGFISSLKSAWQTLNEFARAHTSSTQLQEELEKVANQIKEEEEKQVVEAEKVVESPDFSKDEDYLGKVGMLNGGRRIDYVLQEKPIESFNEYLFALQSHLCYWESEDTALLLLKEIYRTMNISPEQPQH
Chain of UniProt P54136 (P54136 whole entry, looked up): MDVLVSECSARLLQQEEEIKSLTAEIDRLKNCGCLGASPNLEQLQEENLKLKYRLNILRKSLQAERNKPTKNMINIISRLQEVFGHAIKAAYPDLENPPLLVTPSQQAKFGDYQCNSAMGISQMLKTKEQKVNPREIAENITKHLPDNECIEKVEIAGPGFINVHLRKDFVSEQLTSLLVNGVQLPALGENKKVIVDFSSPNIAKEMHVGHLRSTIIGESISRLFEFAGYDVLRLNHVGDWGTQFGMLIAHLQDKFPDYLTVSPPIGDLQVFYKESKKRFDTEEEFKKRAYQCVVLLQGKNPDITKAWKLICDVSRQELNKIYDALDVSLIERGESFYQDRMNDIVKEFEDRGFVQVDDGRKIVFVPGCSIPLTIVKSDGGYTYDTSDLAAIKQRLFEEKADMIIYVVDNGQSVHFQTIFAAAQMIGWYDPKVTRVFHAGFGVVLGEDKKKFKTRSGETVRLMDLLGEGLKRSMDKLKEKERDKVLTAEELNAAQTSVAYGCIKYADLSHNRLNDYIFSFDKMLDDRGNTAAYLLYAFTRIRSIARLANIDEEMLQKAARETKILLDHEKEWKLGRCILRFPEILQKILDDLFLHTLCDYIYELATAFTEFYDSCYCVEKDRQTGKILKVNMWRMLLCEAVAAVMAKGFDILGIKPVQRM
Chain of UniProt Q8N0T1 (Q8N0T1 whole entry, looked up): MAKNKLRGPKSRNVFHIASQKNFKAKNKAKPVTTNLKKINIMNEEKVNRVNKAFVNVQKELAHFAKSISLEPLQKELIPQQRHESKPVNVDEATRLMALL

| Target | log2 fold change [1] | log2 fold change [2] | log2 fold change [3] | log2 fold change [4] | log2 fold change (Nexturastat A) | log2 fold change (vemurafenib) | log2 fold change [5] | log2 fold change [6] | log2 fold change (givinostat) | log2 fold change (barasertib) |
| --- | --- | --- | --- | --- | --- | --- | --- | --- | --- | --- |
| RBM12 (UniProt Q9NTZ6) | 0.016 | -0.101 | 0.057 | 0.116 | -0.085 | 0.058 | 0.136 | 0.008 | 0.062 | 0.122 |
| RBM27 (UniProt Q9P2N5) | 0.031 | -0.008 | 0.01 | -0.018 | 0.025 | -0.008 | 0.09 | 0.041 | 0.013 | 0.009 |
| ROCK1 (UniProt Q13464) | 0.003 | -0.073 | -0.016 | -0.037 | 0.093 | 0.052 | 0.036 | -0.019 | 0.031 | 0.021 |
| SART3, A0A499FI31 | 0.015 | -0.05 | -0.014 | 0.04 | -0.043 | 0.023 | 0.072 | -0.013 | 0.012 | 0.022 |
| REEP4 (UniProt Q9H6H4) | 0.08 | 0.001 | 0.047 | -0.043 | 0.107 | 0.008 | 0.126 | 0.019 | 0.011 | 0.002 |
| SCG3 (UniProt Q8WXD2) | 0.134 | -0.105 | -0.011 | -0.05 | -0.071 | 0.027 | -0.041 | 0.11 | -0.043 | 0.013 |
| ROR2 (UniProt Q01974) | 0.022 | -0.061 | 0.001 | -0.009 | -0.109 | 0.018 | 0.007 | 0.078 | 0.033 | 0.003 |
| RNPS1 (UniProt Q15287) | -0.043 | 0.015 | 0.017 | 0.031 | 0.245 | -0.001 | -0.033 | -0.024 | 0.071 | 0.015 |
| SEC31A (UniProt O94979) | -0.053 | -0.052 | 0.015 | 0.019 | 0.102 | 0.054 | 0.064 | -0.032 | 0.098 | 0.052 |
| SERINC3 (UniProt Q13530) | -0.136 | -0.001 | 0.009 | 0.054 | 0.011 | 0.083 | 0.002 | -0.414 (active) | 0.064 | 0.038 |
| RPA3 (UniProt P35244) | 0.076 | -0.059 | 0.111 | 0.014 | 0.091 | 0.298 (active) | 0.053 | -0.044 | -0.109 | 0.066 |
| SHCBP1 (UniProt Q8NEM2) | 0 | -0.032 | 0 | 0.07 | 0.047 | 0.102 | 0.027 | -0.014 | 0.018 | 0.117 |
| RFC3 (UniProt P40938) | -0.003 | -0.031 | 0.05 | 0.058 | -0.032 | 0.048 | 0.101 | 0 | -0.007 | -0.011 |
| RBM39 (UniProt Q14498) | -0.035 | 0 | -0.011 | 0.071 | 0.043 | 0.084 | 0.083 | 0.034 | 0.131 | 0.012 |
| RPS9 (UniProt P46781) | 0.039 | 0 | -0.073 | -0.016 | 0.104 | -0.107 | -0.066 | 0.087 | 0.038 | -0.114 |
| SESN2 (UniProt P58004) | 0.166 | -0.069 | -0.017 | -0.031 | 0.094 | 0.194 | 0.186 | 0.19 | 0.046 | 0.119 |
| SASH1 (UniProt O94885) | 0.046 | -0.013 | 0.024 | 0.01 | 0.038 | -0.043 | 0.097 | -0.031 | -0.063 | 0.071 |
| SDHAF2 (UniProt Q9NX18) | -0.047 | 0.026 | 0.079 | 0.019 | 0.076 | 0.028 | -0.024 | -0.06 | 0.036 | 0.005 |
| RPS16 (UniProt P62249) | 0.028 | -0.016 | -0.087 | -0.035 | 0.11 | -0.073 | -0.103 | 0.337 | -0.046 | -0.053 |
| SEC23IP (UniProt Q9Y6Y8) | 0.016 | 0.041 | 0.041 | 0.012 | 0.022 | 0.051 | 0.056 | 0.024 | 0.047 | 0.016 |
| RPS21 (UniProt P63220) | -0.007 | 0.01 | -0.042 | -0.007 | -0.033 | -0.077 | -0.072 | -0.038 | -0.015 | -0.016 |
| RHEB (UniProt Q15382) | 0.008 | -0.002 | 0.008 | 0.052 | -0.277 (active) | -0.004 | 0.021 | -0.026 | -0.009 | 0.014 |
| RARS (UniProt P54136) | 0.005 | 0.006 | -0.011 | -0.048 | 0.325 | -0.018 | 0.058 | 0.075 | 0.016 | 0.037 |
| SIRT2 (UniProt Q8IXJ6) | 0.014 | -0.051 | -0.016 | 0.027 | 0.004 | 0.012 | -0.022 | -0.002 | 0.004 | 0.015 |
| SEC23A (UniProt Q15436) | 0.005 | -0.067 | -0.027 | -0.041 | 0.008 | 0.049 | 0.06 | 0.003 | -0.025 | 0.027 |
| RRP9 (UniProt O43818) | -0.03 | 0.057 | -0.046 | -0.081 | 0.095 | -0.026 | -0.074 | 0.009 | 0.047 | -0.084 |
| RBIS (UniProt Q8N0T1) | -0.099 | -0.011 | -0.055 | 0.023 | -0.012 | -0.002 | -0.063 | -0.074 | -0.02 | -0.009 |
| RIPK1 (UniProt Q13546) | 0.101 | -0.043 | -0.002 | -0.178 | 0.109 | 0.054 | 0.135 | 0.092 | 0.094 | 0.085 |
| RABGAP1L isoform 3 (UniProt Q5R372) | 0.002 | 0.018 | 0.018 | -0.005 | -0.058 | -0.008 | 0.073 | 0.03 | 0.034 | 0.022 |
| RETSAT (UniProt Q6NUM9) | 0.014 | 0.025 | 0.088 | -0.037 | -0.003 | -0.03 | -0.077 | -0.091 | 0.31 | 0.009 |
